Experimental data reported in the supplement of paper PMC10849652.
Targets with a hit are over-represented here; the source holds about 7,900 in all. About 0.6% of all pairs of compound and target were hits.

Tests used:
Experiment in all cases: log2 fold change, soluble protein after heating vs DMSO (PISA); higher = thermal stabilisation; K562 cells, 10 uM, 30 min; active = over 0.2 and 3.5 SD of the protein, either way, in both replicates (recomputed)
[1] = compound: CC1=C(C=C(C=C1)NC(=O)C2=CC(=CC=C2)C(C)(C)C#N)NC3=CC4=C(C=C3)N=CN(C4=O)C
In short: (§1)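 K562 cells (2×10^6 cells/mL) were treated with 10 μM compound for 30 min, and aliquots were heated for 3 min over 48°C-58°C. Pooled aliquots were extracted in PBS with 0.5% NP-40 at 4°C, and the supernatant after 21,000xg for 90 min was measured by TMTpro 16plex LC-MS/MS with channel sums equalised. Reported thermal stability, relative to control samples and from duplicates, is a log2 fold change.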

[2] = compound: CC1=C(C=C(C=C1)NC(=O)C2=CC(=CC=C2)N(C)C)NC(=O)C3=CC=C(C=C3)O
In short: as §1

[3] = compound: CC1=CC=C(C=C1)SC2=C3C=C(SC3=CN=C2)C(=O)N
In short: as §1

[4] = compound: CC1=NC(=CC=C1)C2=C(N=C(N2)C(C)(C)C)C3=CC4=NC=CN=C4C=C3
In short: as §1

Nexturastat A = compound: CCCCN(Cc1ccc(C(=O)NO)cc1)C(=O)Nc1ccccc1 [Nexturastat A]
In short: as §1

vemurafenib = compound: CCCS(=O)(=O)Nc1ccc(F)c(C(=O)c2c[nH]c3ncc(-c4ccc(Cl)cc4)cc23)c1F [vemurafenib]
In short: as §1

[5] = compound: CCCS(=O)(=O)Nc1ccc(F)c(C(=O)c2c[nH]c3ncc(Cl)cc23)c1F
In short: as §1

[6] = compound: CCCc1cc(C)[nH]c(=O)c1CNC(=O)c1cc(-c2ccnc(N3CCN(C)CC3)c2)cc2c1cnn2C(C)C
In short: as §1

givinostat = compound: CCN(CC)Cc1ccc2cc(COC(=O)Nc3ccc(C(=O)NO)cc3)ccc2c1 [givinostat]
In short: as §1

barasertib = compound: CCN(CCCOc1ccc2c(Nc3cc(CC(=O)Nc4cccc(F)c4)[nH]n3)ncnc2c1)CCOP(=O)(O)O [barasertib]
In short: as §1

[7] = compound: CC[C@@H]1C(=O)N(C)c2cnc(Nc3ccc(C(=O)NC4CCN(C)CC4)cc3OC)nc2N1C1CCCC1
In short: as §1

volasertib = compound: CC[C@@H]1C(=O)N(C)c2cnc(Nc3ccc(C(=O)N[C@H]4CC[C@H](N5CCN(CC6CC6)CC5)CC4)cc3OC)nc2N1C(C)C [volasertib]
In short: as §1

[8] = compound: CC[C@H](C)N1C=C(C2=C(C=C(C=C21)C3=CN=C(C=C3)N4CCNCC4)C(=O)NCC5=C(C=C(NC5=O)C)C)C
In short: as §1

epoxomicin = compound: CC[C@H](C)[C@@H](C(=O)N[C@@H]([C@@H](C)O)C(=O)N[C@@H](CC(C)C)C(=O)[C@]1(CO1)C)NC(=O)[C@H]([C@@H](C)CC)N(C)C(=O)C [epoxomicin]
In short: as §1

[9] = compound: CCn1c(C(=O)N(C2CC2)C2CC2)cc2c3c(ncn3C)c(Nc3cc(C)n(C)n3)nc21
In short: as §1

[10] = compound: CCn1cc(-c2ccnc3[nH]c(-c4cccc(CN(C)C)c4)cc23)c(-c2ccc(NC(=O)N(C)C)cc2)n1
In short: as §1

[11] = compound: CN(C)CC(=O)Nc1ccc2[nH]c(=O)c3ccccc3c2c1
In short: as §1

rosiglitazone = compound: CN(CCOC1=CC=C(C=C1)C[C@H]2C(=O)NC(=O)S2)C3=CC=CC=N3 (racemic) [rosiglitazone]
In short: as §1

[12] = compound: CN1C2=C(C3=C1C(=O)N(N=C3)CC4=CC(=CC=C4)N)SC(=C2)S(=O)C
In short: as §1

[13] = compound: CN1CCC(CNc2ccc3ncc(-c4cccc(OC(F)(F)F)c4)n3n2)CC1
In short: as §1

Measured: log2 fold change

POMK (UniProt Q9H5K3)
UniProt Q9H5K3, sequence (Q9H5K3 whole entry, looked up): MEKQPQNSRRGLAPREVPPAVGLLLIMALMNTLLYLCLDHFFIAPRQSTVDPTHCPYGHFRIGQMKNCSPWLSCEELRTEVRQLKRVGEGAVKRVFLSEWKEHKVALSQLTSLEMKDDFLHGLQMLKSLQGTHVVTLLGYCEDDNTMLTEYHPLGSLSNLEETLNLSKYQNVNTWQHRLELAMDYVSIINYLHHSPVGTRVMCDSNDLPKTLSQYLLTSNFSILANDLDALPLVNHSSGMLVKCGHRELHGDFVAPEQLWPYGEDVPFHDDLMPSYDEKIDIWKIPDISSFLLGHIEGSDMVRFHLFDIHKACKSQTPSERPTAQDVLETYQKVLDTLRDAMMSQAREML
inactive: [1] 0.029 | [2] -0.018 | [3] 0.028 | [4] 0 | Nexturastat A -0.01 | vemurafenib 0.04 | [5] 0.041 | [6] 0 | givinostat 0.002 | barasertib 0.11 | [7] -0.079 | volasertib -0.093 | [8] 0.014 | epoxomicin -0.05 | [9] 0.054 | [10] 0.054 | [11] -0.007 | rosiglitazone 0.012 | [12] 0.023 | [13] -0.082

PIK3R1 (UniProt P27986)
UniProt P27986, sequence (P27986 whole entry, looked up): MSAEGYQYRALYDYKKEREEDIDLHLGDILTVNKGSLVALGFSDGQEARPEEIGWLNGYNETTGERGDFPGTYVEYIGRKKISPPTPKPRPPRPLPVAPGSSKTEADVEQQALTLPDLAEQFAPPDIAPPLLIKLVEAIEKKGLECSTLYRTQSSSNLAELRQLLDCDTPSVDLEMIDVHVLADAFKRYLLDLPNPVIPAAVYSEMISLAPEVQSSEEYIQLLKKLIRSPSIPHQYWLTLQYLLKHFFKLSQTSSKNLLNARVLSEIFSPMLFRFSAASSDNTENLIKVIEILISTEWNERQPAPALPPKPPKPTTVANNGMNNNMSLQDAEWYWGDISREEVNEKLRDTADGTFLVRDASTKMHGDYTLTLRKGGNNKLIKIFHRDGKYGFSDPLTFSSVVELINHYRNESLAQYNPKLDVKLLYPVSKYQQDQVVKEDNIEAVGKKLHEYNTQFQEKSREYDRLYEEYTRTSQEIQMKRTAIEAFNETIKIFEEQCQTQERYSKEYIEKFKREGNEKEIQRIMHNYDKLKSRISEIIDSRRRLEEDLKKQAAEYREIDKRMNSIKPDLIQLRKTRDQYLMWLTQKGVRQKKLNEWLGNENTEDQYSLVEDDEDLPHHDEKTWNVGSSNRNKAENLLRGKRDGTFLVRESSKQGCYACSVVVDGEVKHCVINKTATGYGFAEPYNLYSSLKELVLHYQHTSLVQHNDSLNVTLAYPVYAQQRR
inactive: [1] -0.08 | [2] 0.001 | [3] -0.019 | [4] -0.046 | Nexturastat A -0.018 | vemurafenib 0.047 | [5] 0.058 | [6] -0.054 | givinostat 0.028 | barasertib 0.038 | [7] -0.04 | volasertib -0.142 | [8] -0.018 | epoxomicin 0.036 | [9] -0.015 | [10] -0.072 | [11] -0.002 | rosiglitazone 0.095 | [12] -0.064 | [13] 0.127

PDCD6 (UniProt O75340)
UniProt O75340, sequence (O75340 whole entry, looked up): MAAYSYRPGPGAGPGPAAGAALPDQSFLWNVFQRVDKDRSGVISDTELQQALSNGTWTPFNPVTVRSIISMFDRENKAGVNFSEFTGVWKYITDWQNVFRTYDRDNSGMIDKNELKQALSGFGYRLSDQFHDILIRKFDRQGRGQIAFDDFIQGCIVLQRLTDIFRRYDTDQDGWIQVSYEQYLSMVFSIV
inactive: [1] 0.013 | [2] 0.039 | [3] -0.001 | [4] 0.032 | Nexturastat A -0.032 | vemurafenib -0.025 | [5] 0.023 | [6] -0.089 | givinostat -0.017 | barasertib 0.004 | [7] -0.157 | [8] -0.006 | epoxomicin 0.031 | [9] -0.005 | [10] -0.01 | [11] 0.007 | rosiglitazone 0.025 | [12] -0.041 | [13] -0.057
active: volasertib -0.283

PRPF31 (UniProt Q8WWY3)
active: volasertib -0.548
inactive: [1] 0.021 | [2] -0.12 | [3] 0 | [4] 0.067 | Nexturastat A -0.01 | vemurafenib -0.017 | [5] 0.087 | [6] 0.106 | givinostat 0.065 | barasertib 0.096 | [7] -0.113 | [8] 0.172 | epoxomicin 0.049 | [9] -0.058 | [10] -0.079 | [11] 0.181 | rosiglitazone 0.104 | [12] -0.041 | [13] -0.348

PUM1 isoform 3 (UniProt Q14671)
inactive: [1] -0.011 | [2] 0.01 | [3] 0.011 | [4] 0.042 | Nexturastat A 0.06 | vemurafenib 0.02 | [5] 0.05 | [6] 0.002 | givinostat -0.03 | barasertib 0.011 | [7] -0.075 | [8] 0.036 | epoxomicin 0.023 | [9] -0.007 | [10] -0.018 | [11] 0.015 | rosiglitazone 0.033 | [12] 0.044 | [13] -0.123
active: volasertib -0.302

PSMD2 (UniProt Q13200)
UniProt Q13200, sequence (Q13200 whole entry, looked up): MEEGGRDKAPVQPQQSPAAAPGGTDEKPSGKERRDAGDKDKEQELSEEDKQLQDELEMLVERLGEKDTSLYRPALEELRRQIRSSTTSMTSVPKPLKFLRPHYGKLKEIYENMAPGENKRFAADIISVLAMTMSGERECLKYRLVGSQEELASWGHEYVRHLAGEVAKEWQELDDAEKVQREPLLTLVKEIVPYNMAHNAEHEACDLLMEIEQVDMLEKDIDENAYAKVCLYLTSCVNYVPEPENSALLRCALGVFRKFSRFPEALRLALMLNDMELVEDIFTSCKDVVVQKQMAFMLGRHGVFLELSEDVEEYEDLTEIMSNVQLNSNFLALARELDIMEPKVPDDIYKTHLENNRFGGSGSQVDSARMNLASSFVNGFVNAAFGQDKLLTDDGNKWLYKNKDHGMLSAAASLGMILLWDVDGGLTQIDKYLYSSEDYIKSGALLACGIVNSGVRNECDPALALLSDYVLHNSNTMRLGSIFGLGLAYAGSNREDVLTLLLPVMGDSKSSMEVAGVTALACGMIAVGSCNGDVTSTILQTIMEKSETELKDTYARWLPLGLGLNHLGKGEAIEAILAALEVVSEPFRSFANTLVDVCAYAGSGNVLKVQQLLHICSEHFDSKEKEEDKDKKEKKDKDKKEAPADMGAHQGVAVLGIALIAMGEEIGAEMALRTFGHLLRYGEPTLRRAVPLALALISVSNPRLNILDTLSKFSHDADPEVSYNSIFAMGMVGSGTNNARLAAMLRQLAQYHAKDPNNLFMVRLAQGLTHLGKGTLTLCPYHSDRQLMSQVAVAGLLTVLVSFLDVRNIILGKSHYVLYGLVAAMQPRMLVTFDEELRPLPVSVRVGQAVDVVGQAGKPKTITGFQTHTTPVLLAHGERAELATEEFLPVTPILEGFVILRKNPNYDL
inactive: [1] 0.005 | [2] 0.012 | [3] -0.025 | [4] -0.064 | Nexturastat A 0.024 | vemurafenib -0.091 | [5] -0.014 | [6] 0.136 | givinostat -0.048 | barasertib -0.057 | [7] 0.049 | volasertib 0.089 | [8] -0.009 | [9] 0.011 | [10] 0.07 | [11] -0.04 | rosiglitazone -0.024 | [12] 0.021 | [13] 0.055
active: epoxomicin -0.365

PRMT7 (UniProt Q9NVM4)
inactive: [1] 0.056 | [2] -0.197 | [3] 0.065 | [4] -0.055 | Nexturastat A -0.003 | vemurafenib -0.03 | [5] 0.145 | [6] -0.014 | givinostat 0.042 | barasertib 0.023 | [7] -0.074 | [8] 0.04 | epoxomicin -0.036 | [9] -0.042 | [10] -0.077 | [11] 0.032 | rosiglitazone 0.082 | [12] 0.022 | [13] -0.176
active: volasertib -0.461

PDE2A (UniProt O00408)
inactive: [1] -0.041 | [2] 0.007 | [3] 0.041 | [4] -0.019 | Nexturastat A -0.054 | vemurafenib 0.013 | [5] 0.036 | [6] -0.012 | givinostat -0.043 | barasertib 0.011 | [7] -0.031 | volasertib -0.107 | [8] 0.016 | epoxomicin -0.087 | [9] 0.061 | [10] -0.082 | [11] 0.027 | rosiglitazone -0.004 | [12] 0 | [13] -0.091

POLA1 (UniProt P09884)
inactive: [1] -0.001 | [2] -0.029 | [3] -0.003 | [4] 0.052 | Nexturastat A -0.064 | vemurafenib 0.064 | [5] 0.053 | [6] 0.024 | givinostat 0.093 | barasertib 0.098 | [7] -0.048 | [8] 0.059 | epoxomicin 0.045 | [9] -0.014 | [10] -0.089 | [11] 0.032 | rosiglitazone 0.046 | [12] -0.012 | [13] -0.163
active: volasertib -0.466

PCLAF (UniProt Q15004)
UniProt Q15004, sequence (Q15004 whole entry, looked up): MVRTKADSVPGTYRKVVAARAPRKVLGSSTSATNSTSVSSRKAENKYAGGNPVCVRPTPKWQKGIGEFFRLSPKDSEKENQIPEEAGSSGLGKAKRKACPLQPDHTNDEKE
inactive: [1] -0.119 | [2] 0.031 | [3] -0.014 | [4] -0.009 | Nexturastat A -0.002 | vemurafenib -0.097 | [5] -0.083 | [6] 0.115 | givinostat -0.061 | barasertib -0.007 | [7] 0.085 | volasertib 0.124 | [8] -0.046 | epoxomicin 0.185 | [9] 0.012 | [10] 0.035 | [11] -0.087 | rosiglitazone -0.014 | [12] 0.001 | [13] 0.015

POLR3B (UniProt Q9NW08)
inactive: [1] 0.024 | [2] -0.062 | [3] -0.008 | [4] 0.022 | Nexturastat A 0.026 | vemurafenib 0.003 | [5] 0.172 | [6] 0.063 | givinostat 0.138 | barasertib 0.114 | [7] 0.029 | volasertib -0.44 | [8] 0.134 | epoxomicin 0.07 | [9] -0.069 | [10] -0.028 | [11] 0.075 | rosiglitazone 0.035 | [12] 0.105 | [13] -0.058

PTPN23 (UniProt Q9H3S7)
UniProt Q9H3S7, sequence (Q9H3S7 whole entry, looked up): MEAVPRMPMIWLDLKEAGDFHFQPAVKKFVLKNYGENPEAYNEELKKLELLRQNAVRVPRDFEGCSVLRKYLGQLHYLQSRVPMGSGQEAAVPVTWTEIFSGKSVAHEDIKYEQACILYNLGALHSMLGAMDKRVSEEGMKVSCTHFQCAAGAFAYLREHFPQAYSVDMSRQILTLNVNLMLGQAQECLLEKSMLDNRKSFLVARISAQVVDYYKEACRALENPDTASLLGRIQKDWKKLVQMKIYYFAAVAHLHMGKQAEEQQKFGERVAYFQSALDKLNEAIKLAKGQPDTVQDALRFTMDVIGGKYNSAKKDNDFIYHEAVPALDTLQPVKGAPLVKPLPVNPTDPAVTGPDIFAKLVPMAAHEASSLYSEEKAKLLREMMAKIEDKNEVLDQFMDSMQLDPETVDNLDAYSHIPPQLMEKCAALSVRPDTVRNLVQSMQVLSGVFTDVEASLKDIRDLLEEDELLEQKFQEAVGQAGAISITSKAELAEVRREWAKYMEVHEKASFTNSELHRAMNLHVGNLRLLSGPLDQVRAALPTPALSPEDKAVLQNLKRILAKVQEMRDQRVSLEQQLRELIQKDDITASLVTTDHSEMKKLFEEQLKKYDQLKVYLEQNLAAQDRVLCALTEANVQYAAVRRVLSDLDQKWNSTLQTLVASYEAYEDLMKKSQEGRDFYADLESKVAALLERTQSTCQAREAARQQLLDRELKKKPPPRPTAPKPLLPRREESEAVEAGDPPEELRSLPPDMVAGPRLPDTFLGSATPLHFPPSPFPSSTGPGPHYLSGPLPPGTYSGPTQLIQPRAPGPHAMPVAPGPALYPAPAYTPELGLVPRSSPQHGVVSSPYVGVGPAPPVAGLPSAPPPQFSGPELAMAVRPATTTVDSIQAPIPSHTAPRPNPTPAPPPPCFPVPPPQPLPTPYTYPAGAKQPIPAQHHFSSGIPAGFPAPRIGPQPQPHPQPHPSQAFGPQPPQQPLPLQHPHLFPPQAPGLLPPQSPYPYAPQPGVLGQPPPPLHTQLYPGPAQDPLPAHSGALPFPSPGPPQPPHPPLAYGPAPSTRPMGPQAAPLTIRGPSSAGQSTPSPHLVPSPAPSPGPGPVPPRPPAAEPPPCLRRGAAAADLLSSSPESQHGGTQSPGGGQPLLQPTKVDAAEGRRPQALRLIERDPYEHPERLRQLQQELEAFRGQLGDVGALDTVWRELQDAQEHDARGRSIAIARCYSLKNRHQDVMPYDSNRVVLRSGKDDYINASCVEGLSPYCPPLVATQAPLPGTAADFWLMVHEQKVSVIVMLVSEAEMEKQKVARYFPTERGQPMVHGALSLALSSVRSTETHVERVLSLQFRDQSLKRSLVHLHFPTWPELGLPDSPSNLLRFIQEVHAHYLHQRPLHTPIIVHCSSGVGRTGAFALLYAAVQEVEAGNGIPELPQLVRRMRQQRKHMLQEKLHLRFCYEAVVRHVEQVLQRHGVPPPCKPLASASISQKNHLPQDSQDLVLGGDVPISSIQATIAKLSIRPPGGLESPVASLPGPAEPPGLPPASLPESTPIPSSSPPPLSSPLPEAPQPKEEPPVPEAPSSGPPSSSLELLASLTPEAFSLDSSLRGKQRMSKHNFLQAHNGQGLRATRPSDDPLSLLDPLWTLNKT
active: volasertib -0.453
inactive: [1] -0.062 | [2] -0.049 | [3] -0.009 | [4] 0.002 | Nexturastat A -0.015 | vemurafenib 0.025 | [5] 0.051 | [6] 0.088 | givinostat 0.107 | barasertib 0.047 | [7] -0.163 | [8] 0.019 | epoxomicin 0.013 | [9] -0.024 | [10] -0.006 | [11] 0.073 | rosiglitazone 0.017 | [12] 0.016 | [13] -0.106

PSMC2 (UniProt P35998)
UniProt P35998, sequence (P35998 whole entry, looked up): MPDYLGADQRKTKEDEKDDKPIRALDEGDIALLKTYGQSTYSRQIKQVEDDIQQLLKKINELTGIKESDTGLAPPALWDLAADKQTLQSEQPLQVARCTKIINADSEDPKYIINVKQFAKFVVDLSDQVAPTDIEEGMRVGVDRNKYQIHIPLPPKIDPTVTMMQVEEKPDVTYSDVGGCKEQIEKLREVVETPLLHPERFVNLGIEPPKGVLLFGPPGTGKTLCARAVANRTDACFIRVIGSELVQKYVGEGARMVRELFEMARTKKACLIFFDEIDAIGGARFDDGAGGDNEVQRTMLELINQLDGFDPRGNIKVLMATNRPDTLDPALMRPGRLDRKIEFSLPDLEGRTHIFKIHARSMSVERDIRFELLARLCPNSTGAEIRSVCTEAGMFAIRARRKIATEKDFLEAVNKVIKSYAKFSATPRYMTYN
active: epoxomicin -0.324
inactive: [1] 0.011 | [2] 0.02 | [3] -0.012 | [4] -0.069 | Nexturastat A 0.011 | vemurafenib -0.014 | [5] -0.041 | [6] 0.036 | givinostat -0.032 | barasertib -0.053 | [7] 0.042 | volasertib 0.169 | [8] -0.019 | [9] 0.012 | [10] 0.024 | [11] -0.018 | rosiglitazone -0.044 | [12] 0.023 | [13] 0.039

PRKAB1 (UniProt Q9Y478)
UniProt Q9Y478, sequence (Q9Y478 whole entry, looked up): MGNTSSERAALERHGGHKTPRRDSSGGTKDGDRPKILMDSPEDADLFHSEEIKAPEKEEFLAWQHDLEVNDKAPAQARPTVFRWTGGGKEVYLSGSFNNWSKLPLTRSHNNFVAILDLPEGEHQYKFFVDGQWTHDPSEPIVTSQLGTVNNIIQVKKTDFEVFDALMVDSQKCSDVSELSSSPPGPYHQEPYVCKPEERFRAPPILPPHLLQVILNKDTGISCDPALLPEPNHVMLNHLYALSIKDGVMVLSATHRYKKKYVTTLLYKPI
inactive: [1] -0.055 | [2] 0.026 | [3] 0.022 | [4] 0.01 | Nexturastat A -0.002 | vemurafenib 0.031 | [5] 0.017 | [6] 0.109 | givinostat 0.08 | barasertib 0.026 | [7] -0.079 | [8] 0.045 | epoxomicin 0.055 | [9] -0.05 | [10] -0.018 | [11] 0.022 | rosiglitazone -0.002 | [12] -0.026 | [13] -0.155
active: volasertib -0.418

PRKAB2 (UniProt O43741)
UniProt O43741, sequence (O43741 whole entry, looked up): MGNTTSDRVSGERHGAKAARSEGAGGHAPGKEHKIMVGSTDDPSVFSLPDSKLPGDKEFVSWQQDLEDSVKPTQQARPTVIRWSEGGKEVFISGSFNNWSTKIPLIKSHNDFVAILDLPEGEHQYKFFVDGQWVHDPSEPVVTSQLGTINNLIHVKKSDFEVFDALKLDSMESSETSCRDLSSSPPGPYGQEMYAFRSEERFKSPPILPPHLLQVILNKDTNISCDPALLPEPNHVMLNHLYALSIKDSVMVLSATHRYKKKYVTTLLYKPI
inactive: [1] 0.122 | [2] -0.015 | [3] 0.106 | [4] 0.118 | Nexturastat A -0.079 | vemurafenib 0.074 | [5] 0.177 | [6] -0.18 | givinostat 0.027 | barasertib 0.067 | [7] 0.085 | volasertib -0.185 | [8] 0.022 | epoxomicin 0.205 | [9] 0.013 | [10] -0.089 | [11] 0.067 | rosiglitazone 0.044 | [12] 0.043 | [13] -0.247

POLR2I (UniProt P36954)
inactive: [1] -0.063 | [2] -0.011 | [3] -0.015 | [4] 0.001 | Nexturastat A 0.055 | vemurafenib -0.086 | [5] -0.081 | [6] -0.057 | givinostat -0.151 | barasertib 0.085 | [7] 0.209 | volasertib 0.232 | [8] 0.055 | epoxomicin 0.007 | [9] 0.017 | [10] -0.208 | [11] -0.107 | rosiglitazone -0.107 | [12] -0.009 | [13] 0.202
